# According to PubChem BioAssay (Tox21):
# Inconclusive results are not listed. Where a call stands in place of a potency, no number is given. Active and inactive are the calls of the source. Unless noted, calls follow the shape of the dose curve; as a rule, active = well fitted curve in the direction sought with a large enough effect in the repeat runs; inconclusive = weak or mixed curves; inactive = no such curve, though single readings can be large; an effect the other way counts as inactive or inconclusive. Positions of bridges follow the written chain, without caps; N, C: chain ends. Non-standard residues stand in square brackets, D forms with d. Residues, ends and D or L forms follow the SMILES beside them. *: point of attachment. X2 = CC[C@H](C)CCCCC(=O)*; Dab = NCC[C@H](N)C(=O)O
# Assays:
# [1] = qHTS assay to test for compound auto fluorescence at 535 nm (green) in HEK293 cells (AID 720680)
# [2] = qHTS assay to test for compound auto fluorescence at 460 nm (blue) in HEK293 cell free culture (AID 720681)
# Procedure, shortened: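 Compounds were added to cell-free DMEM with 10% FBS and fluorescence read directly. The blue channel used 405 nm excitation and 460 nm emission, with triamterene as the reference fluorophore.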
# [3] = qHTS assay to test for compound auto fluorescence at 535 nm (green) in HEK293 cell free culture (AID 720682)
# Procedure, shortened: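 No cells present: wells hold DMEM supplemented with 10% FBS, into which compound or vehicle is pinned. Green emission is then recorded (485 nm excitation, 535 nm emission) and scaled to fluorescein.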
# [4] = qHTS assay to test for compound auto fluorescence at 590 nm (red) in HEK293 cell free culture (AID 720683)
# Procedure, shortened: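 Cell-free wells of DMEM with 10% FBS received compound, and intrinsic fluorescence was read at excitation/emission 540/590 nm. Values expressed as equivalence to Rose Bengal sodium.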
# [5] = qHTS assay to test for compound auto fluorescence at 590 nm (red) in HepG2 cell free culture (AID 720684)
# Procedure, shortened: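 Auto fluorescence equivalency versus Rose Bengal sodium, red channel Ex/Em 540/590 nm; compounds in cell-free MEM/10% FBS; DMSO vehicle control.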
# [6] = qHTS assay to test for compound auto fluorescence at 460 nm (blue) in HepG2 cell free culture (AID 720685)
# Procedure, shortened: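 Cell-free plates of MEM plus 10% FBS received 23 nL compound or DMSO vehicle; blue-channel (405/460 nm) intensity scored against triamterene as reference fluorophore.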
# [7] = qHTS assay to test for compound auto fluorescence at 535 nm (green) in HepG2 cell free culture (AID 720686)
# [8] = qHTS assay to test for compound auto fluorescence at 460 nm (blue) in HepG2 cells (AID 720687)
# Procedure, shortened: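 HepG2 cells in MEM with 10% FBS, attached overnight at 37 C, were exposed to compound or DMSO for 1 hr at 37 C, 5% CO2. Blue fluorescence was read at 405/460 nm, with triamterene as reference fluorophore.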
# [9] = target: Glucocorticoid receptor (Homo sapiens) (UniProt P04150); test: qHTS assay to identify small molecule agonists of the glucocorticoid receptor (GR) signaling pathway (AID 720691; active = well fitted activation curve with a large enough effect in the signal ratio in the repeat runs, not every such curve was filed as active; the % refers to the signal ratio); conditions: GR-bla HeLa, beta-lactamase reporter ratio, 18 h; activation: at 62.4 µM (top of the series)
# Glucocorticoid receptor (Homo sapiens), sequence (P04150 whole entry, looked up): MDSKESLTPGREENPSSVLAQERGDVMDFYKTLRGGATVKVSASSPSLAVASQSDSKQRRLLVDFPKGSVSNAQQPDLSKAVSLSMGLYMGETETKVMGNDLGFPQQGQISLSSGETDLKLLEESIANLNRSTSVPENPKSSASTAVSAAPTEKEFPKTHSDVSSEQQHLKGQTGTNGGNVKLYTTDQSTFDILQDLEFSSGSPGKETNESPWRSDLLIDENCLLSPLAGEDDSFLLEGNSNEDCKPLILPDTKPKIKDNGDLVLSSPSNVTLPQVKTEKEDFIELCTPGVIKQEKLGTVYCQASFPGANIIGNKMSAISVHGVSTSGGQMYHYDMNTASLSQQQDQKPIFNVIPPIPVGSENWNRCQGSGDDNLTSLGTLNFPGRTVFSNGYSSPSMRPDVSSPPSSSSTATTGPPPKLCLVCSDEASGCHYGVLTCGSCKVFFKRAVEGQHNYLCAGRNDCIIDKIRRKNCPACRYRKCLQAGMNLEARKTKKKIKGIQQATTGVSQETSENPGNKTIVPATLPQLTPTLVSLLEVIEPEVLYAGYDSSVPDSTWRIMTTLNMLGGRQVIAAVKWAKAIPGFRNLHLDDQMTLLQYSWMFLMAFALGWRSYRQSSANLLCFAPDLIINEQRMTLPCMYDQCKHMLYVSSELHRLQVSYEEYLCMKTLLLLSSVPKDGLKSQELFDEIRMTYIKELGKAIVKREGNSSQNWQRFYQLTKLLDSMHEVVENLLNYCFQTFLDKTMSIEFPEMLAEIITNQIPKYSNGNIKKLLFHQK
# Procedure, shortened: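 Cells: GR-bla HeLa, endogenous GR with stably integrated GRE-beta-lactamase reporter. Treatment 18 h, 37 C, compounds delivered in DMSO. Detection via LiveBLAzer B/G FRET substrate, 2 h RT, fluorescence intensity.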
# [10] = target: Glucocorticoid receptor (Homo sapiens) (UniProt P04150); test: qHTS assay to identify small molecule antagonists of the glucocorticoid receptor (GR) signaling pathway (AID 720692; active = well fitted inhibition curve with a large enough effect in the signal ratio in the repeat runs, not every such curve was filed as active; the % refers to the signal ratio; also: potency is read from the fitted curve at half-maximal effect)
# Procedure, shortened: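 Quantitative HTS in antagonist format: HeLa cells expressing endogenous GR and a stably integrated GRE-bla reporter, stimulated with 5 nM dexamethasone (final) alongside test compounds for 18 h.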
# [11] = qHTS assay to identify small molecule antagonists of the glucocorticoid receptor (GR) signaling pathway - cell viability counter screen (AID 720693); also: nearly all actives have a fitted effect of over 55% in size
# [12] = qHTS assay for identifying genotoxic compounds that show differential cytotoxicity against isogenic chicken DT40 cell lines with known DNA damage response pathways - wild type cell line (AID 743012); also: nearly all actives have a fitted effect of over 60% in size; also: potency is read from the fitted curve at half-maximal effect
# Procedure, shortened: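 Luminescent ATP viability signal (CellTiter-Glo, 30 min RT) recorded after wild type DT40 cells were incubated with compounds for 40 h at 37 C/5% CO2.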
# [13] = qHTS assay for identifying genotoxic compounds that show differential cytotoxicity against isogenic chicken DT40 cell lines with known DNA damage response pathways - Rad54/Ku70 mutant cell line (AID 743015); also: nearly all actives have a fitted effect of over 60% in size; also: potency is read from the fitted curve at half-maximal effect
# [14] = target: Androgen receptor (Homo sapiens) (UniProt P10275); test: qHTS assay to identify small molecule agonists of the androgen receptor (AR) signaling pathway (AID 743036; active = well fitted activation curve with a large enough effect in the signal ratio in the repeat runs, with a control signal flat, not every such curve was filed as active; the % refers to the signal ratio)
# Androgen receptor (Homo sapiens), sequence (P10275 whole entry, looked up): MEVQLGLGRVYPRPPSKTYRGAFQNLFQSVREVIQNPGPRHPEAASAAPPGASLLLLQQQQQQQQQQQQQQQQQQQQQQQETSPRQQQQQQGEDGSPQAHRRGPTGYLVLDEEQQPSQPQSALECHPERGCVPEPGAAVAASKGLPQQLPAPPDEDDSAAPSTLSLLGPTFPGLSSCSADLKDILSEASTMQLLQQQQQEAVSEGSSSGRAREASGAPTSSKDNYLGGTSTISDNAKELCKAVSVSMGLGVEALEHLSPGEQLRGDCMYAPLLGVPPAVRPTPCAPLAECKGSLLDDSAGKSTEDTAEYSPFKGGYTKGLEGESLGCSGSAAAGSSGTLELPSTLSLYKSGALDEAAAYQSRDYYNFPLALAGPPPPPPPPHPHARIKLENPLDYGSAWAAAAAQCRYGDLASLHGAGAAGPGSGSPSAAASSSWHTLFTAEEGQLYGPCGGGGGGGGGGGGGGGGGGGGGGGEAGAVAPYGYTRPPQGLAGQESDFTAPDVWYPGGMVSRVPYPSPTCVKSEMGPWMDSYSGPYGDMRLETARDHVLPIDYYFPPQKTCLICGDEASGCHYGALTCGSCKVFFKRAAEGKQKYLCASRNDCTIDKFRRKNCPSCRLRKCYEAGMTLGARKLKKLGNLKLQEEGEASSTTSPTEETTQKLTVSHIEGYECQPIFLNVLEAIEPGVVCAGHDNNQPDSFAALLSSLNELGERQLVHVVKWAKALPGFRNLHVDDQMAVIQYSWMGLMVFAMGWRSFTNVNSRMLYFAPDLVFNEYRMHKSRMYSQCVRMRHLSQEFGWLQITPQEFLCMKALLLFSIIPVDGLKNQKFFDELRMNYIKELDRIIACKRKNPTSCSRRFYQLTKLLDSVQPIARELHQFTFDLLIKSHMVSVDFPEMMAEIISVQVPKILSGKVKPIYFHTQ
# Procedure, shortened: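 Quantitative HTS of the Tox21 10K library in HEK293 cells bearing a stably integrated UAS-controlled beta-lactamase reporter. Compound exposure lasted 16 h at 37C. Reporter activity was detected by FRET substrate fluorescence after 2 h at room temperature.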
# [15] = target: Androgen receptor (Homo sapiens) (UniProt P10275); test: qHTS assay to identify small molecule agonists of the androgen receptor (AR) signaling pathway using the MDA cell line (AID 743040; also: nearly all actives have a fitted effect of over 20% in size)
# Procedure, shortened: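 Testing was done with the MDA-kb2 AR-luc line, a human breast carcinoma stably transfected with MMTV-luciferase containing AR and GR response elements. Cells were exposed 16 h at 37C before ONE-Glo luminescence detection.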
# [16] = qHTS assay to identify small molecule antagonists of the androgen receptor (AR) signaling pathway using the MDA cell line - cell viability counter screen (AID 743041; also: nearly all actives have a fitted effect of over 45% in size; also: potency is read from the fitted curve at half-maximal effect)
# Procedure, shortened: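 Compound exposure lasted 16 h at 37C in MDA-kb2 AR-luc cells stimulated with R1881. Protease-based CellTiter-Fluor reagent was applied for the final 30 min and fluorescence measured.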
# [17] = target: Androgen receptor (Homo sapiens) (UniProt P10275); test: qHTS assay to identify small molecule antagonists of the androgen receptor (AR) signaling pathway using the MDA cell line (AID 743042; also: nearly all actives have a fitted effect of over 55% in size)
# Procedure, shortened: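 MDA-kb2 breast carcinoma cells carrying MMTV-luciferase (AR/GR responsive) were co-treated with compounds and the agonist R1881 for 16 h at 37C. Inhibition read as ONE-Glo luminescence; CellTiter-Fluor fluorescence measured in parallel for cytotoxicity.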
# [18] = qHTS assay to identify small molecule antagonists of the androgen receptor (AR) signaling pathway - cell viability counter screen (AID 743033; also: nearly all actives have a fitted effect of over 45% in size)
# [19] = qHTS assay for identifying genotoxic compounds that show differential cytotoxicity against isogenic chicken DT40 cell lines with known DNA damage response pathways - Rev3 mutant cell line (AID 743014); also: nearly all actives have a fitted effect of over 55% in size; also: potency is read from the fitted curve at half-maximal effect
# [20] = target: Androgen receptor (Homo sapiens) (UniProt P10275); test: qHTS assay to identify small molecule antagonists of the androgen receptor (AR) signaling pathway (AID 743035; active = well fitted inhibition curve with a large enough effect in the signal ratio in the repeat runs, not every such curve was filed as active; the % refers to the signal ratio)
# Procedure, shortened: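 Quantitative HTS of the Tox21 10K library used HEK293 AR-UAS-bla cells stimulated with R1881 alongside compound for 16 h at 37C, followed by beta-lactamase FRET detection (LiveBLAzer B/G, 2 h, RT).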
Compound,Potency [1],Potency [2],Potency [3],Potency [4],Potency [5],outcome [6],Potency [7],outcome [8],Potency [9],Potency [10],Potency [11],Potency [12],Potency [13],Potency [14],Potency [15],Potency [16],Potency [17],Potency [18],Potency [19],Potency [20]
Cc1cc(C)c(NC(=O)C[C@H](CC(=O)O)c2cccc3ccccc23)c(C(=O)N2CCC3(CCCC3)CC2)c1,inactive,inactive,inactive,inactive,inactive,inactive,inactive,inactive,inactive,10.7 µM (active),inactive,inactive,inactive,inactive,inactive,inactive,inactive,–,–,–
CCCC1C(=O)N2C(N(C)C)=Nc3ccc(C)cc3N2C1=O (configuration not stated),inactive,inactive,inactive,inactive,inactive,inactive,inactive,inactive,inactive,inactive,inactive,inactive,inactive,–,–,inactive,–,inactive,–,–
CS(=O)(=O)c1ccc(C2=C(c3ccccc3)C(=O)OC2)cc1,inactive,inactive,inactive,inactive,inactive,inactive,inactive,inactive,inactive,inactive,inactive,–,inactive,–,–,inactive,–,inactive,inactive,–
CO[C@@H]1[C@@H](O[C@@H]2O[C@H](C)[C@@H](O[C@H]3C[C@@](C)(O)[C@@H](O)[C@H](C)O3)[C@H](N(C)C)[C@H]2O)[C@@H](CC=O)C[C@@H](C)[C@@H](O[C@@H]2CC[C@H](N(C)C)[C@@H](C)O2)/C=C/C=C/C[C@@H](C)OC(=O)C[C@H]1O,inactive,inactive,inactive,inactive,inactive,inactive,inactive,inactive,inactive,inactive,inactive,inactive,–,–,–,inactive,–,inactive,–,–
CC[C@H](C)CCCCC(=O)N[C@@H](CCN)C(=O)N[C@H](C(=O)N[C@@H](CCN)C(=O)N[C@H]1CCNC(=O)[C@@H]([C@H](C)O)NC(=O)[C@H](CCN)NC(=O)[C@H](CCN)NC(=O)[C@H](CC(C)C)NC(=O)[C@@H](CC(C)C)NC(=O)[C@H](CCN)NC1=O)[C@@H](C)O (X2-[Dab]T[Dab][Dab][Dab][dL]L[Dab][Dab][dT]; lactam 4-C),inactive,inactive,inactive,inactive,inactive,inactive,inactive,inactive,inactive,inactive,inactive,inactive,–,–,–,inactive,–,–,–,–
CCOC(=O)C1=C[C@@H](OC(CC)CC)[C@H](NC(C)=O)[C@@H](N)C1,inactive,inactive,inactive,inactive,inactive,inactive,inactive,inactive,inactive,inactive,inactive,inactive,inactive,–,–,inactive,–,inactive,–,–
CCOC(=O)c1c[nH]c2cc(OCC(C)C)c(OCC(C)C)cc2c1=O,inactive,inactive,inactive,inactive,inactive,inactive,inactive,inactive,inactive,inactive,inactive,inactive,inactive,inactive,inactive,inactive,inactive,inactive,–,–
Cc1cccc(C)c1N(CCCc1cccnc1)C(=O)C(C)N (configuration not stated),inactive,inactive,inactive,inactive,inactive,inactive,inactive,inactive,inactive,inactive,inactive,–,inactive,inactive,inactive,inactive,inactive,inactive,inactive,inactive
CCCCC(=O)O[C@H]1CC[C@H]2[C@@H]3CCc4cc(O)ccc4[C@H]3CC[C@]12C,inactive,inactive,inactive,inactive,inactive,inactive,inactive,inactive,inactive,9.52 µM (active),inactive,18.8 µM (active),16.8 µM (active),–,–,inactive,–,inactive,–,–
NCCCNCCCCNC(=O)C(O)NC(=O)CCCCCCN=C(N)N (configuration not stated),inactive,inactive,inactive,inactive,inactive,inactive,inactive,inactive,inactive,inactive,inactive,1.06 µM (active),0.841 µM (active),–,–,inactive,–,inactive,–,–
[O]=[Bi][O]C(=O)[O][Bi]=[O],inactive,inactive,inactive,inactive,inactive,inactive,inactive,inactive,inactive,inactive,inactive,–,–,–,–,inactive,–,inactive,inactive,–
CO[C@H]1C=CO[C@@]2(C)Oc3c(C)c(O)c4c(O)c(c(/C=N/N5CCN(C6CCCC6)CC5)c(O)c4c3C2=O)NC(=O)/C(C)=C\C=C[C@H](C)[C@H](O)[C@@H](C)[C@@H](O)[C@@H](C)[C@H](OC(C)=O)[C@@H]1C,inactive,inactive,inactive,inactive,inactive,inactive,inactive,inactive,inactive,21.3 µM (active),–,3.35 µM (active),4.22 µM (active),–,–,23.7 µM (active),–,–,8.41 µM (active),–
CCN(CC)CCC(=O)N1c2ccccc2Sc2ccc(Cl)cc21,inactive,inactive,inactive,inactive,inactive,inactive,inactive,inactive,inactive,–,inactive,8.41 µM (active),11.9 µM (active),–,–,–,–,inactive,10.6 µM (active),–
CC(C)CCC[C@@H](C)[C@H]1CC(=O)C2=C3CC[C@H]4C[C@@H](O)CC[C@]4(C)[C@H]3CC[C@@]21C,inactive,inactive,inactive,inactive,inactive,inactive,inactive,inactive,inactive,–,inactive,0.596 µM (active),0.841 µM (active),inactive,inactive,inactive,inactive,inactive,0.298 µM (active),inactive
